Laboratory results: PubChem BioAssay AID651812 (National Center for Advancing Translational Sciences (NCATS), 2012)
Out of some 2,100 compounds screened, about 650 (31%) were called active. Inconclusive results (about 16%) are left out. The list shows a part of the results. Values without a mark were called inactive. Calls follow the shape of the dose curve; as a rule, active = well fitted inhibition curve with a large enough effect; inconclusive = small, poorly fitted or top-dose-only effect; inactive = flat fitted curve, though single readings scatter.

Test: qHTS for inhibitors of Vif-A3G interactions: Cherry picks; also: nearly all actives have a fitted effect of over 80% in size; as to activity, negative = fluorescence increase: % of control where 0% means no effect
Conditions: HeLa A3G-eYFP + Vif (tagged APOBEC3G with the HIV-1 protein that degrades it), 24 h; Potency: eYFP fluorescence increase; series mostly up to 36.9 µM; activity, negative = fluorescence increase: at the top concentration
How it was run: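 HeLa cells stably expressing A3G-eYFP and Vif, cultured overnight then exposed to compounds at several concentrations for 24 hours at 37 C, 5% CO2; cellular yellow fluorescence (488 nm ex, 500-530 nm em) imaged on Acumen, MG132 positive control.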
Potency is read from the fitted curve at half-maximal effect.

Row | Structure (SMILES) | activity, negative = fluorescence increase | Potency
1 | O=c1c(O)c(-c2cccs2)oc2ccccc12 |  | 2.59 µM (active)
2 | Cc1nn(-c2ccc(F)cc2)c(Cl)c1/C=C1\C(=O)Nc2ccccc21 | -7.22% | 
3 | Cc1cc2nc3c(=O)n(C4CCCCC4)c(=O)[nH]c3nc2cc1N |  | 16.4 µM (active)
4 | COC(=O)Nc1ccc(S(=O)(=O)N2CCCc3ccccc32)cc1 | -4.64% | 
5 | Cc1ccnc(NC(=S)NC(=O)/C=C/c2ccco2)c1 | -1.03% | 
6 | Cc1cc(NC(=O)COC(=O)c2ccc(S(=O)(=O)N3CCCc4ccccc43)cc2)no1 | -5.52% | 
7 | Clc1ccsc1-c1csc(-c2cccnc2)n1 | -3.28% | 
8 | Cc1ccc(-c2nc3ccccc3o2)cc1NC(=S)NC(=O)/C=C/c1ccco1 | -14.8% | 
9 | CCn1cc2nc(SCC(=O)Nc3ccc(C)cc3C)n(Cc3ccc(C)cc3)c(=O)c2n1 | -5.28% [at 46.1 µM] | 
10 | CCN(CC)C(=O)c1sc2nc(-c3cccs3)cc(-c3ccc(Cl)cc3)c2c1N |  | 14 µM (active)
11 | O=[N+]([O-])c1ccc(N=Nc2ccc(O)c3ccccc23)cc1 | -0.327% | 
12 | CCN(CC)c1nc2ccccc2nc1C(C#N)C(=O)NCCc1ccccc1 (centres undefined) |  | 3.66 µM (active)
13 | COc1cc(Cn2c3ccc(NC(=O)CCc4ccccc4)cc3c(=O)n2C)ccc1F | -4.37% | 
14 | COc1cccc(C(=O)Nc2ncc3c(n2)CC(c2ccc(OC)cc2OC)CC3=O)c1 (centres undefined) | -12.1% | 
15 | CS(=O)(=O)N1N=C(c2ccccc2)CC1c1ccc2c(c1)OCO2 (centres undefined) |  | 14 µM (active)
16 | O=C1NC(c2ccc(Br)cc2)Nc2ccccc21 (centres undefined) | -8.49% | 
17 | Nc1nc(-c2cc(O)ccc2[N+](=O)[O-])cc(-c2ccccc2)c1[N+](=O)[O-] |  | 15.8 µM (active)
18 | CCOC(=O)/C=c1/s/c(=C/c2ccc3cc(OC)ccc3c2)c(=O)n1CC(=O)NCC1CCCO1 (centres undefined) |  | 18.4 µM (active)
19 | CCn1c(=O)c2cc(C(=O)NCCCOC)sc2c2ccccc21 | -7.54% | 
20 | Fc1ccc(CNc2nc3ccccc3n3nnnc23)cc1 |  | 16.4 µM (active)
21 | CCSC1=NSC2=NC(=O)/C(=C\c3coc4ccccc4c3=O)C(=N)N12 |  | 23.1 µM (active)
22 | COC(=O)CCS(=O)(=O)c1nc(-c2ccccc2)cc(C(F)(F)F)n1 | -2.39% | 
23 | COc1cccc(-c2ccc3c(N)c(C(=O)c4ccc(Br)cc4)sc3n2)c1 |  | 16.4 µM (active)
24 | OCCCn1c(C2CCCN2c2nc(-c3ccc(Cl)cc3)cs2)nc2cc(Cl)c(Cl)cc21 (centres undefined) | -8.45% [at 46.1 µM] | 
25 | CC1CC(C)(C)Nc2ccc(OC(=O)c3ccco3)cc21 (centres undefined) |  | 20.6 µM (active)

Row | Structure (SMILES) | activity, negative = fluorescence increase | Potency
26 | NC(=O)c1ccc(NC(=O)C#Cc2ccccc2)cc1 | -1.03% | 
27 | CCCCCS(=O)(=O)c1oc(-c2cccs2)nc1S(=O)(=O)c1ccc(C)cc1 | 1.58% [at 46.1 µM] | 
28 | O=C1/C(=C\c2ccc(O)cc2)SC(=S)N1Cc1ccccc1 | 8.8% [at 46.1 µM] | 
29 | Cc1cc(C)c2cc3c(N)c(C(=O)Nc4c(C)[nH]c(=O)[nH]c4=O)sc3nc2c1 |  | 18.4 µM (active)
30 | CN1C(=O)/C(=C\c2ccc(N(C)C)cc2)OC1=S |  | 4.98 µM (active)
31 | Cc1noc(C)c1COc1ccc(C(=O)NNC(=O)c2ccccc2)cc1 | -5.2% | 
32 | O=C1S/C(=C/c2ccc(N3CCOCC3)o2)C(=O)N1Cc1c(F)cccc1Cl |  | 4.44 µM (active)
33 | CCCN1C(=O)C(Cc2nc3ccccc3c(=O)n2CC)c2cc(Br)ccc21 (centres undefined) | -3.57% [at 46.1 µM] | 
34 | C/C(CC(=O)NCc1ccc(Cl)cc1)=N\NC(=O)COc1ccc(C)cc1Br | -1.44% | 
35 | Cc1cccc(C)c1NC(=S)NC(C)CCc1ccccc1 (centres undefined) | 8.84% [at 46.1 µM] | 
36 | Cc1c(C(=O)N/N=C/C(C)C)[nH]c2c([N+](=O)[O-])cccc12 | -0.808% | 
37 | CN1CCc2c(sc(NC(=O)CSc3ccc(F)cc3)c2-c2nc3ccccc3s2)C1 |  | 1.64 µM (active)
38 | COc1ccc(-c2nnc(NC(=O)c3ccc([N+](=O)[O-])o3)o2)c(OC)c1 | -1.94% [at 46.1 µM] | 
39 | CCCC1=Nc2cc(C(=O)NCc3ccco3)ccc2Sc2ccccc21 | 2.98% | 
40 | COc1cc(/C=N/NC(=O)c2[nH]nc3c2CCc2ccccc2-3)ccc1O | -2.56% | 
41 | CN(C)c1ccc(C=C2SC(=S)N(Cc3ccco3)C2=O)cc1 |  | 2.8 µM (active)
42 | CCN(C)c1ccc(/C=N\n2nnnc2N)cc1 | -4.68% | 
43 | COc1cc(N2CCCC2)c(OC)cc1/C=C(/C#N)c1ccc(Br)cc1 |  | 8.2 µM (active)
44 | COc1ccc(NC(=O)C2(C)Cc3c(-c4cccc(NC(C)=O)c4)ccnc3O2)cc1 (centres undefined) | -11.1% | 
45 | COc1ccc(NCc2cc3cc4c(cc3n(CC(=O)Nc3cc(C)ccc3C)c2=O)OCCO4)cc1 |  | 2.31 µM (active)
46 | O=Cc1sc(Nc2ccccc2)nc1Cl |  | 23.1 µM (active)
47 | O=C1OC(Nc2nc(-c3ccc(F)cc3)cs2)c2ccccc21 (centres undefined) | -9.25% | 
48 | Cc1cc(C)c[n+](-c2nc3ccccc3nc2[N-]S(=O)(=O)c2ccc(Br)s2)c1 |  | 18.4 µM (active)
49 | COc1cccc(/C(O)=C/c2nc3ccc(C(=O)NCCc4ccc(Cl)cc4)cc3[nH]c2=O)c1 |  | 16.4 µM (active)
50 | COc1ccc(NC(=O)C2Cc3c(-c4ccc(NC(C)=O)cc4)ccnc3O2)cn1 (centres undefined) | -12.1% | 

Row | Structure (SMILES) | activity, negative = fluorescence increase | Potency
51 | COc1cc(/C=C2\SC(=Nc3cccnc3)NC2=O)cc(OC)c1OC | -29.3% [at 46.1 µM] | 
52 | COCCNC(=O)C(=O)Nc1ccc2c(c1)N(S(=O)(=O)c1cccs1)CCC2 | -0.781% | 
53 | CO/N=C/c1ccc(OC)c(Oc2nc(OC)cc(OC)n2)c1 | -8.03% | 
54 | O=C(O)c1cccc(-c2ccc(/C=N/Nc3ccc([N+](=O)[O-])cc3)o2)c1 |  | 18.4 µM (active)
55 | CCSc1nnc(-c2sc3nnc(-c4ccccc4)c(-c4ccccc4)c3c2N)o1 |  | 10.3 µM (active)
56 | N=C1C(c2nc3ccccc3[nH]2)=C(O)CN1c1ccccc1 | -5.41% | 
57 | Cc1ccsc1/C=N\NC(=O)c1n[nH]c2c1CCC2 | -28.6% | 
58 | COc1cc(C2C(C#N)=C(N)Oc3cc(O)ccc32)cc2c1OCO2 (centres undefined) | 3.33% | 
59 | COc1cccc2sc(Nc3nc(-c4cc5ccccc5oc4=O)cs3)nc12 | -3.79% | 
60 | Cc1[nH]c2ccccc2c1/C=C/C(=O)c1ccccc1 |  | 23.1 µM (active)
61 | Cc1ccc(NC(=O)/C(C#N)=C\c2ccc(-c3ccc(Cl)cc3)o2)c(C)c1 |  | 7.31 µM (active)
62 | CCCN1CCc2c(sc(NC(=O)c3ccc(S(=O)(=O)N(C)c4ccccc4)cc3)c2C(=O)NC)C1 |  | 18.4 µM (active)
63 | COc1ccc(C2=NOC(C(=O)NCc3ccc(F)cc3)C2)cc1OC (centres undefined) | -2.75% | 
64 | Cc1ccc2c(/C=C/c3c[nH]c4ccccc34)ccnc2c1C |  | 3.26 µM (active)
65 | COc1ccc(C2CC(c3ccncc3)=NN2c2ccc(S(N)(=O)=O)cc2)cc1 (centres undefined) |  | 10.3 µM (active)
66 | O=C(C(=O)N1CCN(c2ccccc2Cl)CC1)c1c[nH]c2ccccc12 | 1.33% | 
67 | COc1ccc(C(=O)Nc2cccc(/C=C/c3nc4ccccc4c(=O)[nH]3)c2)cc1 | -4.28% | 
68 | O=c1c2ccccc2sc2ccc(NCCCN3CCOCC3)cc12 |  | 18.4 µM (active)
69 | COc1ccc(OC)c(C2C=C(c3ccc(C)c(C)c3)Nc3nnnn32)c1 (centres undefined) | -0.067% | 
70 | CC(=O)Nc1sc(/C(C#N)=C/c2ccc(Cl)c(Cl)c2)nc1-c1ccc(C)cc1 |  | 5.8 µM (active)
71 | CC(C)c1ccc(NC(=O)Nc2cnccn2)cc1 | -3.55% | 
72 | O=C1C=C(Nc2ccc(Cl)cc2Cl)CC(c2ccco2)C1 (centres undefined) | -16.1% | 
73 | Cc1ccc(S(=O)(=O)CCSc2nc(C)cc(C(F)(F)F)c2C#N)cc1 |  | 14 µM (active)
74 | CC(=O)c1cccc(-c2ccnc3c2CC(C(=O)Nc2cccc(NS(C)(=O)=O)c2)O3)c1 (centres undefined) | -7.08% | 
75 | c1ccc(C2CNCc3c2ccc2ccccc32)cc1 (centres undefined) | -2.66% | 

Row | Structure (SMILES) | activity, negative = fluorescence increase | Potency
76 | COc1ccccc1-c1cc(NC=O)c2ncc(-c3ccc(S(C)(=O)=O)cc3)n2c1 | -10% | 
77 | Cn1c(=O)c2cc(NC(=O)Cc3cccc4ccccc34)ccc2n1-c1ccccc1 | -7.98% | 
78 | COc1cc(OC)cc(C(=O)Nc2ccccc2C(=O)NC2CC2)c1 | -10.4% | 
79 | N#Cc1c(C(F)(F)F)cc(-c2ccco2)nc1SCc1ccccn1 |  | 16.4 µM (active)
80 | CC(=O)Nc1cccc(-c2ccnc3c2CC(C)(C(=O)Nc2cccc(C(C)=O)c2)O3)c1 (centres undefined) | -3.63% | 
81 | S=C(Nc1cccc2ccccc12)NN1CCCCCC1 | 10.3% [at 46.1 µM] | 
82 | Cc1ccc(CNC(=O)Cc2ccc(-n3cccc3)cc2)cc1 | -0.685% | 
83 | Cc1cc(SCC(=O)c2cccs2)nc2ccccc12 | -1.59% [at 46.1 µM] | 
84 | CC(=O)Nc1ccc(S(=O)(=O)Nc2nc3ccccc3nc2Nc2ccc3ccccc3c2)cc1 | -25.1% [at 46.1 µM] | 
85 | N#C/C(N=Nc1ccccc1O)=N\Nc1ccccc1O |  | 14.6 µM (active)
86 | COc1cc(Br)c(/C=C(\C#N)c2nc3ccccc3[nH]2)cc1OC |  | 18.4 µM (active)
87 | O=C(Nc1ncc(Cc2ccc(SC(F)F)cc2)s1)c1ccccc1 | -0.547% | 
88 | Clc1ccccc1Cn1c(/C=C/c2ccco2)nc2ccccc21 | -3.73% | 
89 | CC(C)Cn1c(N)c(C(=O)COC(=O)c2ccc([N+](=O)[O-])o2)c(=O)n(C)c1=O | -6.45% | 
90 | CCc1cc(/C=C/c2ccnc3ccccc23)ccc1N(C)C |  | 18.4 µM (active)
91 | COc1cc(OC)c(C2Nc3cccc4cccc(c34)N2)c(OC)c1 | 6.18% [at 46.1 µM] | 
92 | Clc1ccc(-c2csc3ncnc(Sc4nnnn4C4CC4)c23)cc1 | -1.71% [at 46.1 µM] | 
93 | CCn1nc(-c2ccccc2)c2nc3ccccc3nc21 |  | 16.4 µM (active)
94 | Cc1c(C(=O)C(=O)N2CCCc3ccccc32)c2ccccc2n1C | -1.01% | 
95 | COc1cc(/C=C/C(=O)c2ccc(O)cc2)ccc1OCC#N | -12.2% | 
96 | Cc1ccc(/C=N/NC(=O)c2cc(C)oc2C)cc1 | -5.86% | 
97 | Cc1cccc2[nH]cc(/C=C3/C=Nc4ccccc43)c12 |  | 18.4 µM (active)
98 | O=c1[nH]ncc2c3ccccc3n(Cc3cccc(Cl)c3)c12 |  | 23.1 µM (active)
99 | COc1ccccc1CCC(=O)Nc1ccc2c(c1)c(=O)n(C)n2-c1cccs1 | -14.5% | 
